# Values without a mark were called inactive. Activity calls are given as the source filed them. Calls follow the shape of the dose curve; as a rule, active = well fitted curve in the direction sought with a large enough effect in the repeat runs; inconclusive = weak or mixed curves; inactive = flat fitted curve, though single readings scatter.
# Assay: qHTS assay to test for compound auto fluorescence at 535 nm (green) in HEK293 cell free culture (AID 720682)
# Settings: cell-free medium, green autofluorescence 485/535 nm, active compounds read high; series mostly up to 91.3 µM; activity change: at the top concentration
# Description: U.S. Tox21 Program National Center for Advancing Translational Sciences [NCATS] NIH Chemical Genomics Center [NCGC] U.S. Environmental Protection Agency [EPA] National Institutes of Environmental Health Sciences [NIEHS] National Toxicology Program [NTP] U.S. Food and Drug Administration [FDA] Tox21 Assay Overview: Compound auto fluorescence often interferes with screening of the compound library against various biological targets and signaling pathways. Some of these compounds may have fluorophoric properties. Such properties may interfere with the assay outputs resulting in false positives and/or negatives. To decrease such complications and ensure the compound activities are relevant in terms of biological response, the Tox21 10K compound library was screened for auto fluorescence. From the fluorophores used as reporter signals in our screening assays, the auto fluorescence equivalencies of compounds against three fluorophores have been evaluated: Triamterene, Fluorescein and Rose Bengal sodium for blue, green and red fluorescence, respectively. The fluorescence intensities were measured using Excitation/Emission wavelengths at 405/460nm, 485/535nm and 540/590nm for blue, green and red labels, respectively. This assay includes the green fluorescence data.
# Tox21 Assay Protocol Summary: 5 uL of culture medium (DMEM containing 10% FBS) per well was dispensed into black wall/clear bottom 1536-well plates using a Multidrop Combi Dispenser (ThermoFisher Scientific, Waltham, MA). After 23 nL compound or DMSO vehicle was transferred into assay plate by a pintool work station (Kalypsys, San Diego, CA), fluorescence intensities in the assay plates were measured by an Envision (PerkinElmer, Shelton, CT) plate reader using three labels for measuring blue, green and red fluorescence at […] 460, 535 and 590nm respectively.
# % is scaled to controls: 0 for no effect and ±100 for the full control effect.
SMILES,activity change,outcome
CC(=O)CCc1ccc2c(c1)OCO2,-0.0157%,–
COC(=O)C(C)Oc1ccc(Oc2ccc(Cl)cc2Cl)cc1 (stereo not given),0.0068%,–
CCCSP(=S)(OCC)Oc1ccc(Cl)cc1Cl (stereo not given),-0.0334%,–
CSc1nc(N=[N+]=[N-])nc(NC(C)C)n1,-0.0268%,–
ClCCOCOCCCl,-0.0751% [at 95.7 µM],–
CN1CCC(O)(c2ccc(F)cc2)C(C(=O)c2ccc(F)cc2)C1 (stereo not given),0.101% [at 46 µM],–
c1coc(-c2nc3ccccc3[nH]2)c1,-0.0549%,–
ClC(Cl)(Cl)C(Cl)(Cl)Cl,0.113% [at 95.7 µM],–
O=c1oc2ccccc2c(O)c1C1CCCc2ccccc21 (stereo not given),-0.0742%,–
O=C(Nc1ccccc1)N(Cc1ccc(Cl)cc1)C1CCCC1,-0.0221%,–
COc1cccc2c1cc([N+](=O)[O-])c1c(C(=O)O)cc3c(c12)OCO3,-0.232%,–
C[N+](=O)[O-],0.0409%,–
O=C(O)C(Br)CBr (stereo not given),0.007% [at 95.7 µM],–
Clc1cccc(N2CCNCC2)c1,-0.167% [at 46 µM],–
N#CCBr,-0.0074% [at 95.7 µM],–
CC(=O)Nc1cc([As](=O)(O)O)ccc1O,0.0424% [at 46 µM],–
N#CC(O)c1ccccc1 (stereo not given),0.101%,–
Cc1cc(C)nc(Nc2ccccc2)n1,0.0052%,–
C[C@@H]1CN(C2CCC(C#N)(c3ccc(F)cc3)CC2)CC[C@]1(C(=O)O)c1ccccc1 (stereo not given in full),-0.0185% [at 18.6 µM],–
CCS(=O)(=O)C(C)(C)S(=O)(=O)CC,0.055% [at 46 µM],–

SMILES,activity change,outcome
CNC(=O)Oc1ccc(N(C)C)c(C)c1,-0.0305%,–
CCC(=O)c1ccccc1,-0.0219%,–
C#CCN1C(=O)COc2cc(F)c(N3C(=O)C4=C(CCCC4)C3=O)cc21,-0.0578%,–
CCOP(=S)(OCC)SCSP(=S)(OCC)OCC,0.0095%,–
COc1cc(OC)nc(Oc2cccc(Oc3nc(OC)cc(OC)n3)c2C(=O)O)n1,-0.0197%,–
[O]=[Cd],–,inactive
CC(C)(C)C(=O)C(Oc1ccc(Cl)cc1)n1cncn1 (stereo not given),-0.0901%,–
Nc1ccccc1Cl,0.046%,–
CCOP(=O)(OCC)OP(=O)(OCC)OCC,-0.0468%,–
CCCCN(CCCCO)N=O,-0.0096%,–
CCCCOP(=O)(O)OCCCC,-0.0188%,–
CC(C)CC#N,-0.0194% [at 95.7 µM],–
NC(=O)c1cc([N+](=O)[O-])cc([N+](=O)[O-])c1,0.153% [at 46 µM],–
CC(C)COP(=O)(OCC(C)C)OCC(C)C,0.0042%,–
O=S(=O)(O)C(F)(F)C(F)(F)C(F)(F)C(F)(F)C(F)(F)C(F)(F)F,0.101%,–
CCCCCCI,0.0148%,–
C=CCC1=C(C)[C@@H](OC(=O)[C@@H]2[C@@H](C=C(C)C)C2(C)C)CC1=O,0.248%,–
NC(=O)O,0.041%,–
CCN(CC)C(=O)[C@@H]1C=C2c3cccc4[nH]cc(c34)C[C@H]2N(C)C1,–,inactive
C1CCC(C2CCCCC2)CC1,0.0507%,–

# — PubChem BioAssay (Tox21)
